Shiga toxin inh = A qHTS for Small Molecule Inhibitors of Shiga Toxin | Vero cells, Shiga toxin protein synthesis inhibition reporter | inhibition, % at 38.7 µM | 290,000 tested, 9.2% active | AID 2315, 2010; in the data active = inhibition mostly above about 28%, no sharp cut-off; inactive = mostly below about 43%
NS1 function inh = qHTS Assay for Inhibitors of Influenza NS1 Protein Function; 270,000 tested, 0.4% active; Potency, µM (top dose mostly 46.1 µM); calls by dose curve; also: actives are rising curves; nearly all actives have a fitted effect of over 50% in size
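Read-out: OD600 growth recovery of NS1-expressing budding yeast. Cells grown overnight at 30C in -URA glucose medium, washed, resuspended and diluted 1:100 in 2% galactose assay medium, pH 6.0. Same strain lacking NS1 served as positive control.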
CHX counter-1 = Cycloheximide Counterscreen for Small Molecule Inhibitors of Shiga Toxin; cell reporter, cycloheximide protein synthesis inhibition counterscreen; max response, %; 300,000 tested, 12% active; in the data active = max response mostly above about 13%, no sharp cut-off; inactive = mostly below about 14%; also: read at 38.3 µM for the half of the compounds with a filed dose
Giardia FBPA inh-1 = qHTS Assay for Inhibitors of Fructose-1,6-bisphosphate Aldolase from Giardia Lamblia | 290,000 tested, 0.71% active | purified Giardia FBPA | Potency, µM (doses to about 59.6 µM), actives largely listed as inhibitors | AID 2451, 2010 | A8B2U2; also: nearly all actives have a fitted effect of over 55% in size
Target sequence (A8B2U2 whole entry, looked up): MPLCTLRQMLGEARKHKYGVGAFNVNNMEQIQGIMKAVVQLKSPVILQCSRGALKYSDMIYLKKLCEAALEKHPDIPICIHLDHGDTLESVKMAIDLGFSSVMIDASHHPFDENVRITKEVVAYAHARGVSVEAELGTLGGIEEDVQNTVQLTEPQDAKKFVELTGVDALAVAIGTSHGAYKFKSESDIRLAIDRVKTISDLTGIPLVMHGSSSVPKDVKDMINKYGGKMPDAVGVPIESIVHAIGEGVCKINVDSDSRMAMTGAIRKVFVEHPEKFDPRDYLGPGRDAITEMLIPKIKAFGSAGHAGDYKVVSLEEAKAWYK
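40 nM FBPA preincubated 10 min at RT with compound (up to 57.5 uM final), then substrate plus GAPDH/TPI/NAD/arsenate coupling and diaphorase/resazurin added. Fluorescence read after 20 min at RT, 525/598 nm.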
LmPK inhibitor = qHTS Assay for Inhibitors of Leishmania Mexicana Pyruvate Kinase (LmPK) | 290,000 tested, 0.37% active | AID 1721, 2009 | purified LmPK, Kinase-Glo ATP luminescence, 1 h | Potency, µM (doses to about 57.5 µM), usual class: inhibitors
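qHTS format; LmPK 0.1 nM; substrates PEP 0.5 mM and ADP 0.1 mM. One-hour room-temperature incubation, then coupled luciferase luminescence; 0.5 nM enzyme wells mark activation.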
LmPK inh confirm = Confirmation Assay for Inhibitors of Leishmania Mexicana Pyruvate Kinase (LmPK) | shares compounds with LmPK inhibitor | Potency, µM (series often up to 57.5 µM), hits mostly inhibitors | 150 tested, 40% active | purified LmPK, Kinase-Glo ATP luminescence, 1 h | AID 2559, 2010;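 active = compounds giving a full or partial concentration-response curve, as inhibitors or activators; inconclusive = weak, top-dose-only or unclear curve responses; inactive = no response at any tested dose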
CHX counter-2 = Cycloheximide Counterscreen for Small Molecule Inhibitors of Shiga Toxin (Confirmatory); AID 2318, 2010; Potency, µM (doses to about 38.3 µM), most hits filed as activators; 510 tested, 3% active; shares compounds with Shiga toxin inh; Cycloheximide counterscreen, protein synthesis reporter, Shiga toxin assay; calls by dose curve
Giardia growth = qHTS Assay for Inhibitors of Fructose-1,6-bisphosphate Aldolase from Giardia Lamblia: Giardia lamblia growth inhibition | shares compounds with Giardia FBPA inh-1 | Giardia lamblia trophozoite growth inhibition | Potency, µM (highest dose often 57.5 µM), most hits filed as inhibitors | 1,500 tested, 5% active;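 also: trophozoites exposed to compound for 48 h at 37 °C; nearly all actives have a fitted effect of over 70% in size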
Mammalian tox = qHTS Assay for Inhibitors of Fructose-1,6-bisphosphate Aldolase from Giardia Lamblia: Mammalian cellular toxicity; mammalian cell viability counter-screen, qHTS; 1,500 tested, 4% active; Potency, µM (doses to about 57.5 µM), usual class: inhibitors; AID 2786, 2010; shares compounds with Giardia FBPA inh-1;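 also: Chinese hamster ovary cells used as mammalian cytotoxicity surrogate; viability measured as cellular ATP by luminescence; compound exposure lasted 48 h before reading; nearly all actives have a fitted effect of over 60% in size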
Giardia FBPA inh-2 = qHTS Assay for Inhibitors of Fructose-1,6-bisphosphate Aldolase from Giardia Lamblia: Primary screen confirmation. Potency, µM (series often up to 57.5 µM), most hits filed as inhibitors. purified Giardia aldolase enzyme activity, qHTS. shares compounds with Giardia FBPA inh-1. 1,500 tested, 5% active. AID 2787, 2010; also: nearly all actives have a fitted effect of over 45% in size
Rabbit FBPA inh = qHTS Assay for Inhibitors of Fructose-1,6-bisphosphate Aldolase from Giardia Lamblia: Rabbit FBPA Selectivity; shares compounds with Giardia FBPA inh-1; Rabbit muscle FBPA enzyme inhibition, selectivity counter-screen; Potency, µM (highest dose often 57.5 µM), most hits filed as inhibitors; 1,500 tested, 4% active; also: nearly all actives have a fitted effect of over 60% in size
GAPDH coupling = qHTS Assay for Inhibitors of Fructose-1,6-bisphosphate Aldolase from Giardia Lamblia: Coupling assay counterscreen confirmation; shares compounds with Giardia FBPA inh-1; 1,500 tested, 6% active; GAPDH coupling enzyme counterscreen, biochemical, qHTS; Potency, µM (top dose mostly 57.5 µM), usual class: inhibitors; AID 2795, 2010; also: nearly all actives have a fitted effect of over 55% in size
Large screens that a line does not name were inactive (follow-up assays come after a bar, where shown); [ ] = another dose, or the depositor's remark. This is a sample that favours compounds with a hit; in the whole collection about 14% have one here. Unless noted, calls follow the shape of the dose curve; as a rule, active = well fitted curve in the direction sought with a large enough effect; inconclusive = small, poorly fitted or top-dose-only effect, or another doubt; inactive = no such curve, though single readings can be large; an effect the other way counts as inactive or inconclusive.

c1ccc(OCCCn2ccnc2)cc1	Shiga toxin inh 42 | CHX counter-2 inactive
Cc1ccc(C)c(NNC(=O)C(=O)NNc2cc(C)ccc2C)c1	none
CN1CCc2cccc3c2C1Cc1ccc(O)c(O)c1-3 (centres undefined)	NS1 function inh inconclusive, Giardia FBPA inh-1 14µM, LmPK inhibitor 3.2µM | LmPK inh confirm inactive | Giardia growth inactive[10.4 µM] | Mammalian tox inactive | Giardia FBPA inh-2 inconclusive | Rabbit FBPA inh inconclusive | GAPDH coupling inactive
CCn1c(-c2ccccc2Cl)nn(CC(=O)Nc2ccc(OC)cc2)c1=S	none | LmPK inh confirm inactive
CN(C(=O)c1ccc2c(=O)n3c(nc2c1)CCCCC3)c1ccccc1	Shiga toxin inh active | CHX counter-2 inactive
CC(=O)Nc1cccc2ncccc12	Shiga toxin inh 41 | CHX counter-2 inactive
O=C(Cn1cnc2cc([N+](=O)[O-])ccc2c1=O)NCc1ccc(Cl)cc1	Shiga toxin inh 47 | CHX counter-2 inactive
Cc1cc(C)nc(Nc2ccccc2F)n1	none
O=C(c1cc2ccccc2oc1=O)N1CCCN(C(=O)c2cc3ccccc3oc2=O)CC1	none (no result: Shiga toxin inh, CHX counter-1, Giardia FBPA inh-1, LmPK inhibitor)
CC(C)C(=O)Nc1ccc(NC(=O)c2ccc([N+](=O)[O-])cc2Cl)cc1	none
CCCOP(=O)(OCCC)c1nc(-c2ccccc2)oc1NCc1ccccc1	Shiga toxin inh 20 | CHX counter-2 inactive
O=C(/C=C\c1ccco1)Nc1nc(-c2ccc3ccccc3c2)cs1	Shiga toxin inh 58 | CHX counter-2 inactive
CCC(=O)NNc1nc2c(C)cc(C)cc2s1	none (no result: NS1 function inh)
CCN(Cc1ccncc1)Cc1cn(C)nc1-c1ccc(Oc2ccccc2)cc1	none | LmPK inh confirm inactive
CCc1cccc(CC)c1NC(=O)C1CC(=O)N(c2ccc3c(c2)OCCO3)C1 (centres undefined)	none
S=c1nccc(-c2cccs2)[nH]1	none (no result: NS1 function inh)
CC(=O)Nc1cccc(NC(=O)CSc2nc3ccccc3o2)c1	Shiga toxin inh 25 | CHX counter-2 inactive
O=C(N/C(=C\c1ccc(Br)cc1)C(=O)N1CCOCC1)c1ccco1	none
COc1ccc(N2CCN(C(=O)CNC(=O)c3ccco3)CC2)cc1	none (no result: Giardia FBPA inh-1)
CCn1c(P(C)(=O)O)nc2cc(NC(=O)c3ccccc3F)ccc21	Shiga toxin inh 32 (no result: NS1 function inh) | CHX counter-2 inactive
CCOC(=O)c1nnn(-c2nonc2N)c1-c1ccc(C)cc1	none | LmPK inh confirm inactive
O=C(Nc1nnc(Cc2ccccc2)s1)c1cccnc1	Shiga toxin inh 59 | CHX counter-2 inactive
CCCC[C@@H]1C[C@H]1[C@@H](NC(=O)c1ccco1)c1ccc(Cl)cc1	Shiga toxin inh 84 | CHX counter-2 inactive

Compound activity (PubChem)
